esBAF inh – blocks esBAF chromatin remodeling in mouse ES cells. Bmi1-luciferase knock-in reporter, 24 h; 100% = twice the neutral-well signal. reporter increase, % at 12.5 µM. 350,000 tested, 2% active. AID 602393; in the data active means activation above about 40%; inconclusive means no clear call, values can overlap the other calls;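 further: 0% = median of the plate's neutral control wells and 100% = double that signal; a rise in the Bmi1 reporter signal indicates esBAF inhibition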
MITF act – activators of MITF-driven TRPM1 promoter activity in SK-MEL-5 cells; SK-MEL-5 TRPM1-promoter luciferase, 24 h; % of positive control, neutral wells = 0; activation, % at 12.5 µM; 300,000 tested, 0.75% active;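 active means mean activation of at least 80% with every replicate also reaching 80%; inconclusive means mean reaches 80% but some replicate falls short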;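 further: 0% = neutral control wells and 100% = parthenolide positive control wells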
HSF1 inhib – HSF1 inhibition; NIH3T3-HGL HSE-luciferase, MG132-induced, luminescence 8 h; hits give low values; activity change, negative = inhibition, % at 7.5 µM (by protocol); 300,000 tested, 0.77% active; AID 2098;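 active means more than half of replicate wells show activity change below -50%, luminescence cut by over half; inconclusive means some wells, but at most half, below -50%; inactive means no replicate well below -50%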;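 further: luciferase reports HSF-1 transcriptional activity via heat shock element; 0% = median of DMSO wells and -100% = zero luminescence signal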
HSF-1 act – increases HSF-1 driven luciferase reporter signal. NIH3T3-HGL HSF-1 luciferase reporter, MG132, 8 h; 100% = twice DMSO control signal. activation, % at 9 µM. 300,000 tested, 1.7% active. AID 504408;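 active means mean replicate activation of at least 50% with a set share of replicates each reaching 50%; inconclusive means only one of those two conditions met; inactive means mean below 50% and too few replicates reaching it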;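 further: 0% = median of the neutral control wells and 100% = twice that signal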
Wnt bcat act – activates Wnt/beta-catenin signaling in a reporter cell assay; activator, plate reader; activation, % at 9.35 µM; 300,000 tested, 1.2% active; in the data active means activation above about 30%, passing the limit was not always enough; inconclusive means no clear call, values can overlap the other calls;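 further: 0% = neutral control wells and 100% = positive control wells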
An asterisk follows results filed as active; ? = inconclusive; . = not tested or not shown; ! = a repeat was not active. In the library only some 3.9% were active in any assay of this set; here they are far more common.

SMILES	esBAF inh	MITF act	HSF1 inhib	HSF-1 act	Wnt bcat act
CC(C)c1[nH]nc2c1C(c1ccco1)C(C#N)=C(N)O2 (stereo unspecified)	.	-2	17	55*	-1
CCNC(=O)C[C@@H]1CC[C@H]2[C@@H](COC[C@H](O)CN2Cc2ccc(Cl)c(Cl)c2)O1	2	.	.	.	.
O=C(O)COc1ccc2occ(C(=O)c3ccccc3)c2c1	0	15	-9	-1	5
COc1ccc(C(=O)CC(=O)C(=O)Nc2cc(OC)c(OC)c(OC)c2)cc1	1	10	43	77*	-2
CCCCNC(=S)N(Cc1ccco1)Cc1cc2cc3c(cc2[nH]c1=O)OCCO3	-10	4	132	156*	.
Cc1ccc2cc(CN(CC3CCCO3)S(=O)(=O)c3ccccc3)c3nnnn3c2c1 (stereo unspecified)	8	2	6	29	1
CCOc1ccc(OCc2ccc(C(=O)N3CCCCC3)o2)cc1	16	-3	3	-3	7
C[C@@H]1CCCCO[C@@H](CN(C)C(=O)Nc2ccc(F)cc2)[C@H](C)CN([C@H](C)CO)C(=O)c2cc(NC(=O)C3CCCCC3)ccc2O1	4	.	.	.	.
O=C(CSC1CS(=O)(=O)c2cc([N+](=O)[O-])ccc21)NNC(=O)c1ccc(Cl)cc1 (stereo unspecified)	.	.	16	61*	2
CO[C@@H]1CN(C)C(=O)c2ccc(NC(=O)c3ccc4c(c3)OCO4)cc2OC[C@@H](C)N(CCC(F)(F)F)C[C@@H]1C	5	.	.	.	.
Brc1ccccc1/C=N/Nc1ccccn1	.	35	23	45	22
Cc1ccc(S(=O)(=O)Nc2ccc3c(c2)C(=O)N([C@H](C)CO)C[C@H](C)[C@H](CN(C)S(C)(=O)=O)OCCCC[C@H](C)O3)cc1	0	.	.	.	.
COc1ccc(CC2(CO)CCN(Cc3cc4ccccc4o3)CC2)cc1	.	-4	5	-7	-2
COc1cccc(NC2SC(=O)N(c3ccccc3)C2=O)c1 (stereo unspecified)	59*	.	35	59*	25
Cc1ccc(S(=O)(=O)Nc2ccc3c(c2)C(=O)N([C@H](C)CO)C[C@@H](C)[C@H](CN(C)C)O3)cc1	-3	.	.	.	.
O=C(CSc1nnc(-c2ccc(O)cc2)o1)Nc1cccc(O)c1	12	66	21	42	34*
Cc1cc(C)cc(NC(=O)CSc2nccn2Cc2ccco2)c1	19	12	3	9	-1
CCN(CC)c1ncnc2ccc(Br)cc12	-3	-6	-53*	-58	.
OCCNc1ncnc2ccc(Br)cc12	-15	-4	-16	-15	.
Cc1cc(NC(=O)COC(=O)c2c(C)nn(-c3ccccc3)c2C)no1	.	-12	1	13	1
CSc1ccc(CNc2ccc(C)c(C)c2)cc1	59*	78	1	9	-1
CC1CCCC(C)N1CCCNC(=O)c1ccc2nc(N3CCCCC3)sc2c1 (stereo unspecified)	72*	.	-5	6	-3
Cc1ccc(C(=O)N/C(=C\c2ccc(-c3ccc(Br)cc3)o2)C(=O)NCCCN(C)C)cc1	.	-107	-97*	-98	-12
CO[C@H](C(=O)N(C)C[C@H]1OCc2ccccc2-c2c(n(C)c3ccccc23)C(=O)N([C@H](C)CO)C[C@@H]1C)c1ccccc1	5	.	.	.	.
O=C(CN(c1ccc(Cl)c(Cl)c1)S(=O)(=O)c1ccccc1)N1CCc2ccccc2C1	.	-3	5	10	.
SMILES	esBAF inh	MITF act	HSF1 inhib	HSF-1 act	Wnt bcat act
Cc1ccc(-n2c(C)cc(C(=O)CSc3nnnn3C)c2C)cc1	27	45	-2	24	63*
C=CCNc1ncnc2c1[nH]c1ccc(C)cc12	.	53	19	62*	20
COc1ccc(/C(C#N)=C/c2cccnc2)cc1	42*	59	8	18	7
CCCC(=O)Nc1ccc2c(c1)C(=O)N(C)C[C@H](OC)[C@@H](C)CN(Cc1ccc(F)cc1)[C@H](C)CO2	-7	.	.	.	.
COC(=O)C[C@@H]1C[C@@H]2c3cc(NS(C)(=O)=O)ccc3O[C@@H]2[C@@H](CO)O1	-4	.	.	.	.
Cc1ccc(S(=O)(=O)N(C)C[C@H]2OCCCC[C@H](C)Oc3ccc(NC(=O)C4CCCCC4)cc3C(=O)N([C@H](C)CO)C[C@@H]2C)cc1	5	.	.	.	.
Cc1nnc(SCc2ccc(F)cc2)s1	53*	51	7	5	.
CN1C(=O)c2cc(NC(=O)C3CCOCC3)ccc2OC[C@H]2O[C@H](CC(=O)NCC3CC3)CC[C@H]21	3	.	.	.	.
C[C@H](NC(=O)C[C@H]1CC[C@@H]2[C@H](COC[C@@H](O)CN2C(=O)Nc2cc(Cl)cc(Cl)c2)O1)c1ccccc1	6	.	.	.	.
CO[C@@H]1CN(C)C(=O)c2cc(NC(=O)NC(C)C)ccc2OC[C@H](C)N(C)C[C@H]1C	2	.	.	.	.
O=C(CSC1=NCCS1)Nc1nc2ccccc2s1	36	41	29	56*	20
O=C(Oc1ccc(-c2ccccc2)cc1)N1CCOCC1	62*	86*	2	23	.
COc1ccc(S(=O)(=O)Nc2ccc3c(c2)C(=O)N([C@H](C)CO)C[C@H](C)[C@H](CN(C)S(C)(=O)=O)O3)cc1	0	.	.	.	.
CC1=NN(c2nc(-c3ccc(Cl)cc3)cs2)C(=O)C1	-4	14	0	0	.
CC(C)(C)NCC(=O)N/N=C/c1ccc(OCc2ccccc2)cc1	.	87*	-6	18	-2
C/C(=N\NC(=O)c1cccc(C)c1O)c1ccc(NC(=O)Cc2ccccc2)cc1	.	92*	6	18	13
c1ccc(Cn2ccnc2-c2ccco2)cc1	56*	52	2	16	28
O=C(Cc1ccccc1)N[C@@H]1C=C[C@H](CC(=O)N2CCCCC2)O[C@H]1CO	-3	.	.	.	.
O=C(Cc1ccccc1)Nc1ccc(NC(=O)c2ccco2)nc1	46*	.	17	44	40*
Cc1ccc(S(=O)(=O)/C(=C/Cl)NC(=O)c2ccccc2)cc1	.	-29	62	91*	.
CNc1cc(CSc2ccc(Cl)cc2)nc(C)n1	52*	80	38	71*	10
N#Cc1cc2cc3c(cc2nc1Cl)OCCO3	7	.	.	.	6
C[C@@H]1CN([C@H](C)CO)C(=O)c2cc(NC(=O)CCC(F)(F)F)ccc2O[C@@H](C)CCCCO[C@H]1CN(C)C(=O)Cc1ccccc1	2	.	.	.	.
CC(=O)N1N=C(c2ccc(Br)cc2)CC1c1ccc(Br)cc1 (stereo unspecified)	61*	.	.	.	-3
COc1ccc(S(=O)(=O)Nc2ccc3c(c2)C(=O)N([C@H](C)CO)C[C@H](C)[C@@H](CN(C)CC2CCCCC2)OCCCC[C@@H](C)O3)cc1	-4	.	.	.	.
SMILES	esBAF inh	MITF act	HSF1 inhib	HSF-1 act	Wnt bcat act
Cc1ccc(-n2nnc(-c3cc4ccccc4n3C)n2)cc1	58*	75	18	27	11
Cc1csc(NC(=O)c2ccc(C(=O)Nc3nc(C)cs3)cc2)n1	.	.	-1	-8	.
CN1CCC(=NNc2ccc(S(=O)(=O)N3CCOCC3)cc2[N+](=O)[O-])CC1	.	-6	47	98*	-6
Cc1ccc(OCc2nnc(SC(C)C(=O)O)n2-c2ccccc2)cc1 (stereo unspecified)	5	-2	-63*	-68	-1
O=C(CSCc1ccc(Br)cc1)N1CCCC1	.	9	15	57*	4
CC(C)=C1C2CCC1C1C(=O)N(c3ccc(C)c(C)c3)C(=O)C21 (stereo unspecified)	.	8	-71*	-78	1

Assay outcomes from PubChem.
